High-throughput results as filed in PubChem BioAssay.
IMPase cell inh – cell-permeable inhibitors of inositol monophosphatase (IMPase). P97697. CHO-M1 cells, IP1 accumulation, HTRF TR-FRET ratio. inhibition (IP1 accumulation), % at 46.1 µM. 120,000 tested, under 10 active. AID 901; active means well fitted curve in the direction sought with a large enough effect in the signal ratio, not every such curve was filed as active; inconclusive means small, poorly fitted or top-dose-only effect, or a change in a side signal; inactive means no such curve, though single readings can be large or run the other way; the % refers to the signal ratio;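 further: cells stimulated with carbachol in lithium chloride buffer; higher means more IMPase inhibition seen as more IP1 and lower FRET ratio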
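Carbachol-driven Gq signalling in CHO-M1 cells (2000/well) generates IP1. Compounds that block IMPase raise IP1 and so reduce the FRET signal from Eu-anti-IP1 and d2-IP1 after a 10 min room-temperature lysis.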
IMPase Li cell – cell-permeable IMPase inhibitors with lithium potentiation; CHO-M1 cells, IP1 TR-FRET (IP-One), carbachol + lithium; Potency, µM (series often up to 59.4 µM), usual class: inhibitors; 210,000 tested, 0.35% active;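 further: IP1 builds up when IMPase is blocked and the TR-FRET signal falls; nearly all actives have a fitted effect of over 50% in size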
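Lithium-sensitised IP1 accumulation assay; M1-expressing CHO cells treated 30 min at 37C with compound. Competitive antibody detection by time-resolved FRET followed a 10 min room-temperature lysis step.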
12-hLO inh – blocks human 12-lipoxygenase activity; P18054; purified 12-hLO, xylenol orange hydroperoxide absorbance; Potency, µM (doses to about 57.1 µM), hits mostly inhibitors; 150,000 tested, 0.12% active; AID 1452; further: nearly all actives have a fitted effect of over 55% in size
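Xylenol orange chromogenic assay: hydroperoxide from 12hLO oxidises Fe(II), giving red-shifted Fe(III)-XO absorbance. Conditions: 150 nM enzyme, 40 uM arachidonic acid, 25 mM Hepes pH 7.0, 0.01% Triton X-100, 30 min, room temperature.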
15-hLO-2 inh – inhibitors of human 15-lipoxygenase 2 (ALOX15B); O15296; 110,000 tested, 0.56% active; Potency, µM (highest dose often 57.1 µM), usual class: inhibitors; purified 15hLO-2, xylenol orange hydroperoxide absorbance; further: nearly all actives have a fitted effect of over 60% in size
Target sequence (O15296 whole entry, looked up): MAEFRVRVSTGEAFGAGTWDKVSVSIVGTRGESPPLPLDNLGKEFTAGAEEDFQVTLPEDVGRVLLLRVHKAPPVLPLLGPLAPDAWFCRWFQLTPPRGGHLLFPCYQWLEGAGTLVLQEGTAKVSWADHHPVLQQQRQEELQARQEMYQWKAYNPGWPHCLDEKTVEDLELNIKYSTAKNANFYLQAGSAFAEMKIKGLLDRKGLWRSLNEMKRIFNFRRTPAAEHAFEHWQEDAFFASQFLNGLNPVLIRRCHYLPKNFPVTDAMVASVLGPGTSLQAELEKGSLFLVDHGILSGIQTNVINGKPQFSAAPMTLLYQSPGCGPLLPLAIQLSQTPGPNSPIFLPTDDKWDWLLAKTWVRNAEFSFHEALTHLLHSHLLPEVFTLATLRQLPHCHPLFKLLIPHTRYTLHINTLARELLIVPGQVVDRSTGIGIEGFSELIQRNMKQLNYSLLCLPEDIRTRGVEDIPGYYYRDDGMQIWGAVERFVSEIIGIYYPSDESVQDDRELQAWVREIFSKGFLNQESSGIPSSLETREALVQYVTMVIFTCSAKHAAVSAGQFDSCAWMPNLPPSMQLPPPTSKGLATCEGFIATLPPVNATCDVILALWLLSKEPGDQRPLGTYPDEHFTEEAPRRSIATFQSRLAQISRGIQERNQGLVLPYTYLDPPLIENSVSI
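Purified human 15hLO-2 (50 nM final) preincubated with compounds 15 min at room temperature in 25 mM Hepes pH 7.5, 0.01% Triton X-100, then 45 uM arachidonic acid added for 90 min; hydroperoxide detected via ferrous/xylenol orange, 573/405 nm absorbance ratio.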
Large screens that a line does not name were inactive; ! = a repeat was not active. In the library only some 0.57% were active in any assay of this set; here they are far more common. Unless noted, the call rests on the fitted dose curve; in most records, active means well fitted curve in the direction sought with a large enough effect; inconclusive means small, poorly fitted or top-dose-only effect, or another doubt; inactive means no such curve, though single readings can be large; an effect the other way counts as inactive or inconclusive.

O=c1[nH]c(=S)c2c(n1-c1ccccc1)CCC2	IMPase cell inh inconclusive, IMPase Li cell 10µM
COc1cc2cnncc2cc1OC	none (no result: 15-hLO-2 inh)
O=C(Nc1c(C(=O)Nc2cccc(F)c2)oc2ccccc12)c1ccc2c(c1)OCO2	IMPase Li cell 14µM, 15-hLO-2 inh inconclusive
CCc1cc2cc3c(cc2nc1SCC(=O)Nc1nnc(C)s1)OCCO3	IMPase Li cell 13µM
C[C@H]1Cc2c(-c3ccccc3)nc3c(c2CO1)CN(C(=O)C1CCCCC1)CC3	none (no result: IMPase cell inh, 15-hLO-2 inh)
OCCN(C=NC1=NN(c2cccc(C(F)(F)F)c2)CC1)CCO	15-hLO-2 inh 25.1µM
CC(C)(CC(=O)Nc1ccccc1)C(=O)O	none (no result: IMPase cell inh)
O=[N+]([O-])c1ccccc1C1Nc2cccc3cccc(c23)N1	15-hLO-2 inh inconclusive
COC(=O)c1sc(NC(=O)c2c(F)cccc2F)c(C#N)c1C	none (no result: IMPase cell inh, 12-hLO inh, 15-hLO-2 inh)
O=C(O)/C=C\[C@H](O)c1ccc(Cl)cc1	none (no result: IMPase Li cell)
S=C(NNc1ccnc2cc(Cl)ccc12)Nc1ccccc1Cl	none (no result: IMPase cell inh, 15-hLO-2 inh)
COCCCC/C(=N\OCCN)c1ccc(C(F)(F)F)cc1	IMPase Li cell 10µM! (no result: IMPase cell inh, 15-hLO-2 inh)
CCOc1ccccc1N1C(=O)CC(Nc2ccc(N3CCOCC3)cc2)C1=O (stereo unspecified)	12-hLO inh inconclusive, 15-hLO-2 inh 16µM
COc1cc2c(cc1O)CC[C@@H]1[C@@H]2CC[C@@]2(C)[C@H](O)CC[C@H]12	none (no result: IMPase Li cell)
CCCCC/C=C\C[C@H](O)/C=C\c1cccc(C[C@H](O)CCCCO)n1	none (no result: IMPase Li cell)
CC(/C=C/C=C(C)/C=C/C(=O)O)=C\C=C\C=C(C)\C=C\C=C(C)\C=C\C(=O)O	15-hLO-2 inh inconclusive (no result: IMPase cell inh)
CCOC(=O)c1cc(C)[nH]c(=S)c1C#N	15-hLO-2 inh 25.1µM
CC(Cc1n[nH]c(=S)o1)c1ccccc1 (stereo unspecified)	none (no result: IMPase cell inh, 12-hLO inh, 15-hLO-2 inh)
CCc1ccc(C(=O)NC(=S)Nc2ccc3c(c2)OCCO3)cc1	12-hLO inh 14.1µM (no result: 15-hLO-2 inh)
CCOC(=O)C1(C)/C(=N/Nc2cccc(Cl)c2)C(=O)C(=O)N1c1ccccc1 (stereo unspecified)	12-hLO inh 3.16µM
Cn1c(=O)c2c(nc(/C=C\c3cccc(Cl)c3)n2C)n(C)c1=O	none (no result: IMPase Li cell)
O=C(OCC1OC(OC(=O)c2cc(O)c(O)c(OC(=O)c3cc(O)c(O)c(O)c3)c2)[C@@H](OC(=O)c2cc(O)c(O)c(OC(=O)c3cc(O)c(O)c(O)c3)c2)C(OC(=O)c2cc(O)c(O)c(OC(=O)c3cc(O)c(O)c(O)c3)c2)C1OC(=O)c1cc(O)c(O)c(OC(=O)c2cc(O)c(O)c(O)c2)c1)c1cc(O)c(O)c(OC(=O)c2cc(O)c(O)c(O)c2)c1 (stereo partly specified)	IMPase Li cell inconclusive, 12-hLO inh 0.56µM, 15-hLO-2 inh 1.6µM (no result: IMPase cell inh)
N#Cc1ccc(Oc2ccc(-c3nc4ccccc4nc3-c3ccccc3)cc2)cc1C#N	none (no result: 15-hLO-2 inh)
CCc1ccc(NC(=O)CSc2nc3cc(C(=O)OC)ccc3c(=O)n2CC2CCCO2)cc1 (stereo unspecified)	IMPase Li cell 14.1µM
O=C(Nc1cccc(F)c1)c1ccc2c(c1)OCO2	none
C=CC(C1=CC(=O)C(OC)=CC1=O)c1ccccc1 (stereo unspecified)	15-hLO-2 inh 20µM (no result: IMPase cell inh)
COC(=O)c1ccccc1S(=O)(=O)N1CCc2nc(-c3ccccc3)c3c(c2C1)CO[C@@H](C)C3	none (no result: IMPase cell inh, 15-hLO-2 inh)
C[C@@]12CCC(=O)C=C1CC[C@H]1[C@@H]2[C@@H](O)C[C@]2(C)[C@@H]1CC[C@@]2(O)C(=O)COC(=O)C1CCCC1	none (no result: IMPase cell inh, IMPase Li cell)
CCc1nnc(NC(=O)CSc2nc3cc4c(cc3cc2CC)OCCO4)s1	none
CC(C)[C@H](NC(=O)c1ccccc1Cl)C(=O)OCc1cc(=O)n2cc(Br)ccc2n1	IMPase Li cell 11.2µM (no result: IMPase cell inh, 12-hLO inh, 15-hLO-2 inh)
Cc1ccc(-c2c(C(=O)Nc3ccccc3C)c(C)[nH]c(=S)c2C#N)o1	IMPase Li cell 11µM (no result: IMPase cell inh, 12-hLO inh, 15-hLO-2 inh)
S=c1[nH]nc(-c2ccccc2)o1	IMPase cell inh inconclusive, IMPase Li cell 11µM
CCN(C=NC1=NN(c2cccc(C(F)(F)F)c2)CC1)CC	none (no result: IMPase cell inh, 15-hLO-2 inh)
CCCCCC[C@@H]([C@H](C)O)n1cnc2c(N)ncnc21	none (no result: IMPase Li cell)
CC1CN(S(=O)(=O)c2ccc(Cl)c(C(F)(F)F)c2)CC(C)O1 (stereo unspecified)	IMPase Li cell 10µM
CCOC(=O)CC(=O)CSc1ncnc2c1oc1ccccc12	IMPase cell inh inconclusive, IMPase Li cell 8.9µM
O=C(CSc1ncnc2c1oc1ccccc12)NCc1ccco1	IMPase cell inh inconclusive, IMPase Li cell 11µM
O[C@@H](c1cc(-c2ccccc2)nc2c1ccc1ccccc12)[C@@H]1CCCCN1	none (no result: IMPase cell inh, IMPase Li cell)
C=C1C[C@@]23C[C@@]1(O)CC[C@@H]2[C@]12C=C[C@@H](O)[C@](C)(C(=O)O1)[C@@H]2[C@@H]3C(=O)O	none
O[C@@H](c1cc(C(F)(F)F)nc2c(Cl)cc(Cl)cc12)C1CCCCN1 (stereo partly specified)	none (no result: IMPase cell inh, 12-hLO inh, 15-hLO-2 inh)
